Activity calls are given as the source filed them. How the source made its calls: active means hit-call score of the fitted dose curve at least 0.9, where 1 is the maximum; inactive means score below 0.9.
read-out: Peroxisomal acyl-coenzyme A oxidase 1 (ACOX1) gene, ACOX1 (gene 51); experiment: LTEA_HepaRG_ACOX1: Life Technologies and Expression Analysis (LTEA) Assay for Peroxisomal acyl-coenzyme A oxidase 1 (ACOX1) gene using HepaRG (AID 2283467); details: mRNA level, 48 h; actives raise or lower the signal
Experimental: LTEA_HepaRG is a cell based, multiplexed-readout assay that uses HepaRG, a human liver cell line, with measurements taken at 48 hours after chemical dosing on a 96-well plate.LTEA_HepaRG_ACOX1 is one of 102 assay component(s) measured in the LTEA HepaRG cell culture assay. It is a marker of Steatosis.Data from the assay component LTEA_HepaRG_ACOX1 was analyzed into 1 endpoint. This assay endpoint, LTEA_HepaRG_ACOX1, was analyzed with bidirectional fitting relative to DMSO as the negative control and baseline of activity. Using a type of inducible reporter, measures of mRNA induction for gain or loss-of-signal activity can be used to understand regulation of transcription factor activity. To generalize the intended target to other relatable targets, this assay endpoint is annotated to the oxidase intended target family, where the subfamily is steatosis.
A total of 1060 chemcials from the ToxCast library were tested in eight-point concentration-response experiments. Cell culture and cytotoxicity assays were conducted at Thermo Fisher Scientific's Custom Services facility (Madison, WI). A single lot of human HepaRG cells (Thermo Fisher Scientific, Frederick, MD) was used for the cell culture experiments. 96-well format collagen type I coated plates of human HepaRG cells were prepared using established methods. Briefly, cryopreserved HepaRG cells were thawed, plated at a density of approximately 100,000 cells/well in HepaRG Thaw, Plate, and General Purpose media (HPRG770, Thermo Fisher Scientific), and incubated for 48 hours. 0.5% DMSO was selected as vehicle control to balance the requisite need of DMSO in HepaRG cultures to maintain differentiation (for example, baseline metabolism, proportions of hepatocytes vs. cholangiocytes), while enabling further hepatic receptor pathway activation (for example, PXR and CAR) in response to chemical exposure. 48 hours after plating, the culture medium was replaced with HepaRG Serum-Free Incudtion Media. Cells were exposed to each test chemical in duplicate and maintained in CO2 incubators for another 48 hours. Chemical plates were thawed to room temperature and 200x concentrations of treatment groups were prepared. 8-point conentration-reponse curves were made with the highest exposure at 100 uM, followed by half-log dilutions, all in 0.5% DMSO. Each test plate contained variouse controls, induction positive controls (1mM phenobarbital), cytotoxicity positive controls ([…] aflatoxin B1), vehicle controls (0.5% DMSO), and total lysis controls (0.5% DMSO). Cell morphology images were taken using an Essen IncuCyte FLR automated microscope, with six 96-well plates imaged in about 24 minutes. Images were captured and exported and JPEG files. Spent culture media was transfered to black-well plates for the LDH assay, and remaining media was sorted at -80 C for later use. Cells were treated with RLT buffer and frozen until shipped for gene expression analysis. Total RNA was isolated from the cell suspension in 75 uL of Buffer RLT (Qiagen, Germantown, MD 20874) by Quintiles/Expression Analysis (Durham, NC) using a custom isolation procedure. Total RNA from each plate well was transferred to a preamplification plate. Fluidigm's 96.96 Dynamic ArrayTM (Fluidigm, Amsterdam, the Netherlands) technology was used for gene expression analyses by quantitative reverse transcription polymerase chain reaction (qRT-PCR, performed by Quintiles/Expression Analysis, Durham, NC)89. Standard TaqManTM Assays (Applied Biosystems/ThermoFisher Scientific, Foster City, CA) were used to assess the expression of 93 genes selected based on their selectivity and sensitivity to important hepatic receptors known to be modulated by environmental chemicals; importance in human hepatocyte functionality; and hepatotoxicity. […]

| SMILES | outcome | AC50 |
| --- | --- | --- |
| CNC(=O)[C@H]1O[C@@H](n2cnc3c(NCc4cc(Cl)ccc4OCc4cc(C)no4)ncnc32)[C@H](O)[C@@H]1N | inactive | – |
| CCCCN(CCCC)CCCC | inactive | – |
| C[C@]12C=CC(=O)C=C1CC[C@@H]1[C@@H]2C(=O)C[C@@]2(C)[C@H]1CC[C@]2(O)C(=O)CO | inactive | – |
| CCCCOC(=O)CCCCCCCCC(=O)OCCCC | inactive | – |
| Nc1nc(N)c2nc(CNc3ccc(C(=O)N[C@@H](CCC(=O)O)C(=O)O)cc3)cnc2n1 | inactive | – |
| CNCc1cc(F)ccc1Oc1ccc(Cl)c(Cl)c1 | – | 74.2 µM (active) |
| CC1=C(/C=C/C(C)=C/C=C/C(C)=C/CO)C(C)(C)CCC1 | inactive | – |
| Cc1ccc(C)c(C)c1 | inactive | – |
| CC1(C)NC(=O)NC1=O | inactive | – |
| Cc1ccc(N(C)C)cc1 | inactive | – |
| Cc1oc(-c2ccccc2)nc1CCOc1cccc2c1ccn2CCC(=O)O | – | 0.106 µM (active) |
| CN1CCN(Cc2cc(-c3ccc4[nH]c(=O)oc4c3)co2)[C@@H](c2ccc(F)cc2)C1 | inactive | – |
| Nc1ccc(S(=O)(=O)c2ccc(N)cc2)cc1 | inactive | – |
| CC(=O)OC/C=C(\C)CCC=C(C)C | inactive | – |
| Cc1c(C(=O)O)c(O)cc2c1C(=O)c1c(O)c([C@@H]3O[C@H](CO)[C@@H](O)[C@H](O)[C@H]3O)c(O)c(O)c1C2=O | inactive | – |
| CCCCCCC(=O)OCC | inactive | – |
| CCCCCCCCCCCCCCCCCC(=O)O | inactive | – |
| Oc1ccc2c(c1)OC[C@@H](N1CCC(O)(c3ccc(F)cc3)CC1)[C@H]2O | inactive | – |
| CC(C)(C)c1cc(O)c(C(C)(C)C)cc1O | – | 77.3 µM (active) |
| COc1ccc(C)cc1N | inactive | – |

| SMILES | outcome | AC50 |
| --- | --- | --- |
| Cc1ccc(Cl)cc1 | inactive | – |
| COc1ccc(S(=O)(=O)N2C(=O)[C@@](c3ccccc3OC)(N3C[C@H](O)C[C@H]3C(=O)N(C)C)c3cc(Cl)ccc32)c(OC)c1 | – | 17.6 µM (active) |
| Cc1cccc([N+](=O)[O-])c1C | inactive | – |
| O=c1c(O)c(-c2ccc(O)c(O)c2)oc2cc(O)cc(O)c12 | inactive | – |
| CCNc1cccc(C)c1 | inactive | – |
| CC=Cc1ccc(O)c(OC)c1 | inactive | – |
| O=C(O)CCCCC(=O)O | inactive | – |
| O=[N+]([O-])C(CO)(CO)CO | inactive | – |
| CC1(C)CC(N=C=O)CC(C)(CN=C=O)C1 (stereo not given) | inactive | – |
| Cc1ccccc1Cl | inactive | – |
| COCCOC[C@H](CC1(C(=O)NC2CCC(C(=O)O)CC2)CCCC1)C(=O)Oc1ccc2c(c1)CCC2 (stereo not given in full) | inactive | – |
| CC(=O)OCCOCCOCCOC(C)=O | inactive | – |
| NS(=O)(=O)c1cc2c(cc1Cl)NCNS2(=O)=O | inactive | – |
| CCCCCC(=O)O | inactive | – |
| Nc1ccccc1N | – | 62.3 µM (active) |
| OC[C@@H](O)[C@@H](O)[C@H](O)[C@H](O)CO | inactive | – |
| Cc1ccc(C(C)C)c(O)c1 | inactive | – |
| CCOC(=O)CCC(=O)OCC | inactive | – |
| Cc1ccc2ncccc2c1 | inactive | – |
| Cc1nc(-c2ccc3c(c2)CCN(CCC2CCC(NC(=O)/C=C/c4ccc(F)cc4)CC2)CC3)no1 (stereo not given) | inactive | – |

From PubChem BioAssay (EPA / NIEHS)
